# Results published in PubChem BioAssay (NCATS).
# Values joined by “and” are separate entries in the source; they are usually repeats but may differ in a detail not shown here. Identical values can stand only once. Active and inactive are the calls of the source. Unless noted, calls follow the shape of the full dose curve.
# Experiments:
# [1] = target: 3',5'-cyclic-AMP phosphodiesterase 4B (Homo sapiens) (UniProt Q07343); experiment: qHTS Assay for Inhibitors of PDE-IV (AID 607; active = well fitted activation curve with a large enough effect in the main read-out, with a control signal flat, not every such curve was filed as active; inconclusive = small, poorly fitted or top-dose-only effect, or effect the other way, or a change in a side signal; also: % of control where 0% means no effect)
# 3',5'-cyclic-AMP phosphodiesterase 4B (Homo sapiens), sequence (Q07343 whole entry, looked up): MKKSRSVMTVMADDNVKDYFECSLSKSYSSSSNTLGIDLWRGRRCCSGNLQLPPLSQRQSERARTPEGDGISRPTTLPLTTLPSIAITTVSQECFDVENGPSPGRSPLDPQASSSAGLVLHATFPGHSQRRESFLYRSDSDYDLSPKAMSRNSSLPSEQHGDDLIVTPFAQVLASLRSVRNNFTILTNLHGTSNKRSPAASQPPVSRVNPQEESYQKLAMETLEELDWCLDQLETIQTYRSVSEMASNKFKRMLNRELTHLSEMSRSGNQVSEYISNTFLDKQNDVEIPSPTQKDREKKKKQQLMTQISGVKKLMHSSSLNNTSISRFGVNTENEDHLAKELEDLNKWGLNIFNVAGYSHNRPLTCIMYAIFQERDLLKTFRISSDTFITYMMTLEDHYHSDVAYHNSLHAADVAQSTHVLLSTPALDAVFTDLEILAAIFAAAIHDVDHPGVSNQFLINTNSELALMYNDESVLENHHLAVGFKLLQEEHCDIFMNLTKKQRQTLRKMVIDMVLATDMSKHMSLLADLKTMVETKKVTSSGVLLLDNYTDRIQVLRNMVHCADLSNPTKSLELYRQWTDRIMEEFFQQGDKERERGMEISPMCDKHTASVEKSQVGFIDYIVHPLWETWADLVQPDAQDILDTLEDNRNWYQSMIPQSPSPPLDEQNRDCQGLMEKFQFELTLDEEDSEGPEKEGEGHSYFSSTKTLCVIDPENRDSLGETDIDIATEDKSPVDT
# How it was run: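 HEK293 ACTOne cells with CNG channel (1000/well), endogenous PDE4; membrane potential dye, compounds up to 22.9 uM final. Fluorescence Ex 535/Em 590; RO 20-1724 (100 uM final) as reference.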
# [2] = target: Cytochrome P450 2C9 (Homo sapiens) (UniProt P11712); experiment: qHTS Assay for Inhibitors and Substrates of Cytochrome P450 2C9 (AID 883; active = well fitted inhibition curve with a large enough effect; inconclusive = small, poorly fitted or top-dose-only effect; inactive = no such curve, though single readings can be large or run the other way; also: nearly all actives have a fitted effect of over 60% in size; also: potency is read from the fitted curve at half-maximal effect)
# Cytochrome P450 2C9 (Homo sapiens), sequence (P11712 whole entry, looked up): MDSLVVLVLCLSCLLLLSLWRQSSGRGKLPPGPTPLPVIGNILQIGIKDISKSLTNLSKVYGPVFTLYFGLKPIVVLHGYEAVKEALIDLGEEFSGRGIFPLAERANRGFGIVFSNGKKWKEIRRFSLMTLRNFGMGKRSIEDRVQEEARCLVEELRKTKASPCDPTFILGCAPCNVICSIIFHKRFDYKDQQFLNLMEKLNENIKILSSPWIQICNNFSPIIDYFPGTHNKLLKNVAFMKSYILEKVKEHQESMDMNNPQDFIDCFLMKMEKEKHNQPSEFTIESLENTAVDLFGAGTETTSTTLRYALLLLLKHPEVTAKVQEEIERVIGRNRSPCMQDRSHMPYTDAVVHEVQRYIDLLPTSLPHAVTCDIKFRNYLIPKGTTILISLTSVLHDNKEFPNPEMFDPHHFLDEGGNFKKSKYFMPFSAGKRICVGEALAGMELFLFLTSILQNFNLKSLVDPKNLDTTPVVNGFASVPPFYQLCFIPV
# How it was run: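 Human CYP2C9 (10nM) hydroxylated Luciferin-H (100uM, at its KM) to luciferin in 25mM KPO4. Compound was preincubated 10 min at 37C, then NADPH regeneration started a 60 min reaction at 37C. Luminescence was read after detection reagent, normalized to 57uM sulphaphenazole.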
# [3] = target: Cytochrome P450 2D6 (Homo sapiens) (UniProt P10635); experiment: qHTS Assay for Inhibitors and Substrates of Cytochrome P450 2D6 (AID 891; active = well fitted inhibition curve with a large enough effect; inconclusive = small, poorly fitted or top-dose-only effect; inactive = no such curve, though single readings can be large or run the other way; also: nearly all actives have a fitted effect of over 60% in size; also: potency is read from the fitted curve at half-maximal effect)
# Cytochrome P450 2D6 (Homo sapiens), sequence (P10635 whole entry, looked up): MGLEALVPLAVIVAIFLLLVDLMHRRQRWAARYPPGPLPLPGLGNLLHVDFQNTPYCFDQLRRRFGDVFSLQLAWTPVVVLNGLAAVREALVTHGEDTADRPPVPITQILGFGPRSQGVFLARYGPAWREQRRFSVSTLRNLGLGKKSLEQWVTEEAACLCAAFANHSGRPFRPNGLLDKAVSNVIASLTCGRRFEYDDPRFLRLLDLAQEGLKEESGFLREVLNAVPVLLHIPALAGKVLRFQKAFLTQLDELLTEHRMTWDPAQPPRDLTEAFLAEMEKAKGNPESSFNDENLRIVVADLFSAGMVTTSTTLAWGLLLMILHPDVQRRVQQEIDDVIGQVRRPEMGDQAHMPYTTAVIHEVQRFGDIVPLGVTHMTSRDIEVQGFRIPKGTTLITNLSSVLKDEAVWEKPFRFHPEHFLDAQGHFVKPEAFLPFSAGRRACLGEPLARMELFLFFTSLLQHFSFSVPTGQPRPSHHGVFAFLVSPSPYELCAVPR
# How it was run: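 Human CYP2D6 (5 nM) with 30 uM Luciferin-ME EGE (at Km) in 100 mM KPO4, compound preincubated 10 min, then NADPH regeneration system for 60 min at room temperature. Luciferin read by luminescence; normalized to 1.43 uM quinidine.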
# [4] = target: Glucocorticoid receptor (Homo sapiens) (UniProt P04150); experiment: qHTS assay for small molecule agonists of glucocorticoid receptor signaling (AID 588532; active = well fitted curve in the direction sought with a large enough effect in the signal ratio, with a control signal flat; inconclusive = small, poorly fitted or top-dose-only effect, or a change in a side signal; inactive = no such curve, though single readings can be large or run the other way; the % refers to the signal ratio;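 also: 100% = dexamethasone at 0.1 µM and 0% = DMSO only wells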); conditions: HeLa MMTV-bla, beta-lactamase ratio, agonist, 18 h; stronger effect = higher value; percent of dexamethasone control, DMSO zero
# Glucocorticoid receptor (Homo sapiens), sequence (P04150 whole entry, looked up): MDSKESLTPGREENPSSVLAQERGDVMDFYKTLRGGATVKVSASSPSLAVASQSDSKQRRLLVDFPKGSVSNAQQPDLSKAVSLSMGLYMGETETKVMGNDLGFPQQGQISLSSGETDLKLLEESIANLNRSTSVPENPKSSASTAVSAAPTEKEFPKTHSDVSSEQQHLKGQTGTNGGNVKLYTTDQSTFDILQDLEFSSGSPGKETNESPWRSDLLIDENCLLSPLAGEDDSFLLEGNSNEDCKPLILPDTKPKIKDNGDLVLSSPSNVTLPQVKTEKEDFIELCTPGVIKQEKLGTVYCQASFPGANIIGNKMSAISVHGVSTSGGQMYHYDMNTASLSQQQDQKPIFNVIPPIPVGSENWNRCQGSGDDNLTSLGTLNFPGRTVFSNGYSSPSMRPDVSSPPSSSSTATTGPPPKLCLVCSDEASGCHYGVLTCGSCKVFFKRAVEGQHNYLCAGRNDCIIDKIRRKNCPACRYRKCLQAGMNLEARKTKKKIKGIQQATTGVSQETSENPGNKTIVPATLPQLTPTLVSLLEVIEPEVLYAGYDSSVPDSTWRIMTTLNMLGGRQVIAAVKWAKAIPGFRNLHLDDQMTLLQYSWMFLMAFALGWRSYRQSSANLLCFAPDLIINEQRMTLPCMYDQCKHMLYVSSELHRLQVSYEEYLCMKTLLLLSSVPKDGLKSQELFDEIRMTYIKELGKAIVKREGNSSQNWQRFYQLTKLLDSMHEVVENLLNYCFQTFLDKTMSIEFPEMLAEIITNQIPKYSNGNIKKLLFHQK
# How it was run: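 MMTV-bla HeLa, beta-lactamase reporter; medium with 1% charcoal/dextran-stripped FBS; cpds up to 92 uM, 18 h, 37 C; CCF4 readout 460/530 nm; Hill fit → EC50, efficacy vs 0.1 uM dexamethasone = 100%.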
# [5] = target: Peroxisome proliferator-activated receptor delta (Homo sapiens) (UniProt Q03181); experiment: qHTS assay for small molecule antagonists of peroxisome proliferator-activated receptor delta signaling (AID 588535; active = well fitted inhibition curve with a large enough effect in the signal ratio, with a control signal flat, not every such curve was filed as active; inconclusive = small, poorly fitted or top-dose-only effect, or effect the other way, or a change in a side signal; inactive = no such curve, though single readings can be large or run the other way; the % refers to the signal ratio)
# How it was run: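 Reporter: UAS-bla under PPAR-delta response element, HEK293T host. Medium: 2% charcoal/dextran FBS. Dosing: titration, 18 hrs, 37 C. Detection: CCF4, 2 hrs RT, 405 ex/460 and 530 em.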
# [6] = qHTS assay for small molecule agonists of retinoid X receptor alpha signaling (AID 588544); conditions: HEK293T RXRa-UAS-bla, beta-lactamase reporter, 18 h; 530 nm emission
# [7] = qHTS assay for small molecule antagonists of retinoid X receptor alpha signaling (AID 588546; active = well fitted inhibition curve with a large enough effect in the signal ratio, with a control signal flat, not every such curve was filed as active; inconclusive = small, poorly fitted or top-dose-only effect, or effect the other way, or a change in a side signal; inactive = no such curve, though single readings can be large or run the other way; the % refers to the signal ratio;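 also: cells stimulated with 9-cis-retinoic acid as agonist; % is scaled to controls: 0 for no effect and ±100 for the full control effect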); conditions: HEK293T RXRa-UAS-bla, beta-lactamase ratio, antagonist mode; measured here: W530 green channel, cytotoxicity proxy
# How it was run: (§1)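 Beta-lactamase reporter inhibition, read as CCF4 fluorescence ratio (ex 405, em 460/530 nm) after 2 h at RT. HEK293T UAS-bla cells, 2500/well, were stimulated with 9-cis-RA at 500 or 100 nM final alongside test compound for 18 h at 37 C.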
# [8] = target: Retinoic acid receptor RXR-alpha (Homo sapiens) (UniProt P19793); experiment: as above; conditions: HEK293T RXRa-UAS-bla, beta-lactamase ratio, antagonist mode
# How it was run: as §1
# [9] = target: Thyroid hormone receptor beta (Homo sapiens) (UniProt P10828); experiment: qHTS assay for small molecule antagonists of thyroid hormone receptor beta signaling (AID 588547; active = well fitted inhibition curve with a large enough effect in the signal ratio, with a control signal flat, not every such curve was filed as active; inconclusive = small, poorly fitted or top-dose-only effect, or effect the other way, or a change in a side signal; the % refers to the signal ratio;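 also: cells stimulated with 0.4 nM T3 agonist during compound exposure; series mostly up to about 77 µM; % is scaled to controls: 0 for no effect and ±100 for the full control effect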); conditions: TR-UAS-bla HEK293, beta-lactamase ratio, antagonist mode, 18 h
# Thyroid hormone receptor beta (Homo sapiens), sequence (P10828 whole entry, looked up): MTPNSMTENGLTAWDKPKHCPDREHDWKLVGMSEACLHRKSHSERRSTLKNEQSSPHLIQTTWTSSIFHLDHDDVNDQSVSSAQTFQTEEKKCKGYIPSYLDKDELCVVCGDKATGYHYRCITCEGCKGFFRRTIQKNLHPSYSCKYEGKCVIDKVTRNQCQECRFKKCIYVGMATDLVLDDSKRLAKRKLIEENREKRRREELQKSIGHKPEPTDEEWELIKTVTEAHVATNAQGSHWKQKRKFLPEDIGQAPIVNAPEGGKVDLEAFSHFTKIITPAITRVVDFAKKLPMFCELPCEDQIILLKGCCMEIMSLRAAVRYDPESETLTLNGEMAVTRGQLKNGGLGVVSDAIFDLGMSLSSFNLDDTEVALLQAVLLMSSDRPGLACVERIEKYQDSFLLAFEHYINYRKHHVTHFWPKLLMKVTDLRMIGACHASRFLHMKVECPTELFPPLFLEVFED
# How it was run: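 TR-UAS-bla GripTite HEK293 cells in 2% charcoal/dextran FBS medium were preincubated 4 h at 37 C, given compound (0.59 nM to 92 uM) plus 0.4 nM T3 (final) for 18 h, then CCF4 for 2 h at RT; Hill fit gave IC50.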
# [10] = qHTS assay for small molecule activators of the p53 signaling pathway (AID 651743; active = well fitted activation curve with a large enough effect in the signal ratio, not every such curve was filed as active; inconclusive = small, poorly fitted or top-dose-only effect, or a change in a side signal; the % refers to the signal ratio; also: series mostly up to about 92 µM; % of control where 0% means no effect); conditions: HCT-116 p53RE-bla, beta-lactamase FRET ratio, 16 h; activation: stronger effect = higher value
# How it was run: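 Cell-based beta-lactamase reporter (p53 response elements, HCT-116 background). After a 5-hour preincubation, cells received compound for 16 hours at 37 C; substrate development ran 2 hours at room temperature.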
# [11] = qHTS assay for small molecule activators of the human pregnane X receptor (PXR) signaling pathway (AID 720659; call rule not given here; also: 0% is about no effect)
# [12] = qHTS assay for small molecule agonists of the antioxidant response element (ARE) signaling pathway (AID 651741; active = well fitted activation curve with a large enough effect in the signal ratio; inconclusive = small, poorly fitted or top-dose-only effect, or effect the other way, or a change in a side signal; the % refers to the signal ratio; also: potency is read from the fitted curve at half-maximal effect; as to activation: % of control where 0% means no effect)
# How it was run: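 Compounds in DMSO are pinned onto HepG2 ARE-bla cells (2,000/well) that were preincubated 5 h; plates stay 16 h at 37 C, then beta-lactamase activity is detected with LiveBLAzer B/G substrate by fluorescence.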
# [13] = qHTS assay for small molecule activators of the nuclear factor-kappa B (NF-kB) signaling pathway (AID 651749; active = well fitted activation curve with a large enough effect in the signal ratio; inconclusive = small, poorly fitted or top-dose-only effect, or a change in a side signal; the % refers to the signal ratio; also: series mostly up to about 77 µM; % of control where 0% means no effect); conditions: NF-kB-bla ME-180 cells, beta-lactamase FRET ratio, 16 h; stronger effect = higher value
# How it was run: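 Screening used 2,000 ME-180 reporter cells per well exposed to pinned compound (23 nL) or DMSO; after 16 hr at 37C, beta-lactamase expression under NF-kB control was assessed through FRET.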
# [14] = target: Tumor necrosis factor (Homo sapiens) (UniProt P01375); experiment: qHTS assay to identify small molecules that stimulate Tumor Necrosis Factor-alpha (TNF-alpha) secretion (AID 651757; active = well fitted curve in the direction sought with a large enough effect in the signal ratio; inconclusive = small, poorly fitted or top-dose-only effect, or a change in a side signal; inactive = no such curve, though single readings can be large or run the other way; the % refers to the signal ratio; also: 0% is about no effect)
# Tumor necrosis factor (Homo sapiens), sequence (P01375 whole entry, looked up): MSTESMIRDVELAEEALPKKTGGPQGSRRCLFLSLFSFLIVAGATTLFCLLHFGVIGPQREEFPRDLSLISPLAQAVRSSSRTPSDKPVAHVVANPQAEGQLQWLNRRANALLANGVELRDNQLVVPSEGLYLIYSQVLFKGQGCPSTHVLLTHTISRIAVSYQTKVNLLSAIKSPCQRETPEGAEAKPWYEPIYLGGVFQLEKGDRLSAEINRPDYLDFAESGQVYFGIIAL
# How it was run: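 THP-1 cells (3000/well) exposed to compounds 17 hrs at 37 C. Secreted TNF-alpha detected by HTRF with cryptate- and XL665-labeled anti-TNF-alpha antibodies after 3 hr at room temperature.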
# [15] = target: Vitamin D3 receptor (Homo sapiens) (UniProt P11473); experiment: qHTS assay for small molecule agonists of vitamin D receptor signaling (AID 588543);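 also: 0% = DMSO basal and 100% = reference agonist control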
# Vitamin D3 receptor (Homo sapiens), sequence (P11473 whole entry, looked up): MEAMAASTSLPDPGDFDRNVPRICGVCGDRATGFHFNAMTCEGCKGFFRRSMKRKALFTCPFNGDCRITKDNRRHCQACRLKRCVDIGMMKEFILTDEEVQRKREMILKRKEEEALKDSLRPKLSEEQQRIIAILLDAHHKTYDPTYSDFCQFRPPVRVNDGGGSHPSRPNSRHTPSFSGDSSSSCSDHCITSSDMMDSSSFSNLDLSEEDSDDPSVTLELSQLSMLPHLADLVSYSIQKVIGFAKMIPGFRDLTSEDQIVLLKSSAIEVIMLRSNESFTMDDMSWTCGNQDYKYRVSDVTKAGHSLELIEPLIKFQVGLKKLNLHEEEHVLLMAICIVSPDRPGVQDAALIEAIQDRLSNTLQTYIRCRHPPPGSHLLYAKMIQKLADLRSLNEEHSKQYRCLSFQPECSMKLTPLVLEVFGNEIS
# How it was run: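 Agonist-mode beta-lactamase reporter: HEK293T VDR-UAS-bla cells in charcoal-stripped 2% FBS, compound series 16 h 37 C, CCF4 2 h RT. EC50 from Hill fit, scaled against DMSO and 50 nM calcitriol control.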
# [16] = target: Estrogen receptor (Homo sapiens) (UniProt P03372); experiment: qHTS assay for small molecule antagonists of estrogen receptor alpha signaling (AID 588513; active = well fitted curve in the direction sought with a large enough effect in the signal ratio, with a control signal flat, not every such curve was filed as active; inconclusive = small, poorly fitted or top-dose-only effect, or effect the other way, or a change in a side signal; inactive = no such curve, though single readings can be large or run the other way; the % refers to the signal ratio; also: potency is read from the fitted curve at half-maximal effect)
# Estrogen receptor (Homo sapiens), sequence (P03372 whole entry, looked up): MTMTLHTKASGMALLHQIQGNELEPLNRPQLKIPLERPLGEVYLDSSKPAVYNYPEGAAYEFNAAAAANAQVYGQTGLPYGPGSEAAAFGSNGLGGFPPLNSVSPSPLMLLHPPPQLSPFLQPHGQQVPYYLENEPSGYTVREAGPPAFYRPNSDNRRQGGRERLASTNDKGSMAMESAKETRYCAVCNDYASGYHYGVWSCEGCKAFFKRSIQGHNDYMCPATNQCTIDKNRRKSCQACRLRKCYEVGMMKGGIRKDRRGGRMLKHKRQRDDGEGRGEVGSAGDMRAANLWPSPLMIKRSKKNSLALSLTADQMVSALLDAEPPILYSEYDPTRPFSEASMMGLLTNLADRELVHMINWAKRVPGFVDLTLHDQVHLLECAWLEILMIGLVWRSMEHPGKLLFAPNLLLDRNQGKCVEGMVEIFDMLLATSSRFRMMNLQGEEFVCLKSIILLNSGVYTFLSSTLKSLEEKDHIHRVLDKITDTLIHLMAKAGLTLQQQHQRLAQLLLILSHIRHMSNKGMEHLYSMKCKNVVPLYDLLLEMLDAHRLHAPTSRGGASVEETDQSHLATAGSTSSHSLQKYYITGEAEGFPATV
# How it was run: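 Antagonist mode: inhibition of 0.5 nM 17-beta-estradiol-driven beta-lactamase reporter in HEK 293 ER-alpha-UAS-bla cells, 18 h at 37C, CCF4 readout after 2 h at RT. Normalised to estradiol and DMSO; titration fitted to Hill.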
# [17] = target: Estrogen receptor (Homo sapiens) (UniProt P03372); experiment: qHTS assay for small molecule agonists of estrogen receptor alpha signaling (AID 588514);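 also: 0% = vehicle only and 100% = reference agonist; nearly all actives have a fitted effect of over 70% in size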
# How it was run: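 ER-alpha-UAS-bla GripTite HEK293 cells, 5000/well in 2% charcoal/dextran-stripped FBS medium, treated with compound titrations 18 h at 37 C. CCF4 beta-lactamase read by fluorescence after 2 h RT; normalised to 20 nM 17-beta-estradiol (100%) and DMSO (0%), Hill fit for EC50 and efficacy.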
# [18] = target: Bile acid receptor (Homo sapiens) (UniProt Q96RI1); experiment: qHTS assay for small molecule antagonists of farnesoid X receptor signaling (AID 588526); also: potency is read from the fitted curve at half-maximal effect
# Bile acid receptor (Homo sapiens), sequence (Q96RI1 whole entry, looked up): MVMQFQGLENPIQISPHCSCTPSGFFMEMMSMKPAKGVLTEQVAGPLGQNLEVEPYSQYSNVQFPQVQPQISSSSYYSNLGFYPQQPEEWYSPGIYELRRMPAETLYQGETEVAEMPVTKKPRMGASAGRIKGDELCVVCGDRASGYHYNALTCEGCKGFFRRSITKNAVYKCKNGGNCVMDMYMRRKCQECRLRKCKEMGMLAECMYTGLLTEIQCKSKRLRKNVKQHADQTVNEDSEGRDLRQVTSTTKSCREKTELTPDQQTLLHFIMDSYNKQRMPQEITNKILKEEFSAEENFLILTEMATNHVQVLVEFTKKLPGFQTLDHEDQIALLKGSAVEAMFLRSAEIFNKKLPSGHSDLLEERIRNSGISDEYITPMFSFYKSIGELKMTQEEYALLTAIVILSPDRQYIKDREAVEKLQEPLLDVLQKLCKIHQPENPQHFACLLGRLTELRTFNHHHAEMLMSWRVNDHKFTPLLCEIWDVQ
# How it was run: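 Concentration-response titrations were fitted to the Hill equation for half-maximal inhibition and maximal response, with data normalised to 50 uM chenodeoxycholic acid and DMSO control wells. Cells: FXR-UAS-bla HEK293T, dialyzed FBS.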
# [19] = target: Glucocorticoid receptor (Homo sapiens) (UniProt P04150); experiment: qHTS assay for small molecule antagonists of glucocorticoid receptor signaling (AID 588533; active = well fitted inhibition curve with a large enough effect in the signal ratio, with a control signal flat, not every such curve was filed as active; inconclusive = small, poorly fitted or top-dose-only effect, or effect the other way, or a change in a side signal; the % refers to the signal ratio;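 also: cells stimulated with 2 nM dexamethasone as agonist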; also: potency is read from the fitted curve at half-maximal effect)
# How it was run: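 Antagonist-mode qHTS: compound titrations added to GRE-bla HeLa cells, then dexamethasone 2 nM final; 18 h, 37 C. CCF4 FRET fluorescence normalized to dexamethasone and DMSO; IC50 from Hill fit.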
# [20] = target: Vitamin D3 receptor (Homo sapiens) (UniProt P11473); experiment: qHTS assay for small molecule antagonists of vitamin D receptor signaling (AID 588541);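 also: receptor activated by calcitriol during compound treatment; series mostly up to about 77 µM; % is scaled to controls: 0 for no effect and ±100 for the full control effect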
# How it was run: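 VDR-UAS-bla HEK293T cells (2000/well, 2% charcoal-stripped FBS) were treated with titrated compounds plus 1-alpha,25-dihydroxyvitamin D3 (50 nM or 3 nM final) for 16 h at 37 C. CCF4 beta-lactamase fluorescence was read; Hill fits gave IC50.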
structure (smiles),measurement,setting,value
CC1=C(\C=C/C(C)=C/C=C\C(C)=C\CO)C(C)(C)CCC1,Potency,[1],inactive
same,Potency,[2],inactive
same,Potency,[3],inactive
COC(=O)[C@@H]1C[C@H]1[C@@H](NC(=O)c1ccccc1)c1ccccc1,Potency,[1],inactive
C[C@@]1(C(NC(=O)c2ccc(-c3ccccc3)cc2)c2ccc(Cl)cc2)C[C@H]1C1CCCCC1 (stereo partly drawn),Potency,[1],inactive
COC(=O)[C@H](C)[C@H]1C[C@]1(C)[C@H](NC(=O)OCc1ccccc1)c1ccccc1,Potency,[1],inactive
same,Potency,[2],2 µM (active)
CCCC[C@@H]1C[C@H]1C(NC(=O)c1cccs1)c1ccc(Cl)cc1 (stereo partly drawn),Potency,[1],inactive
CCC[C@@H]1C[C@@]1(CCC)C(NC(=O)c1ccccc1)c1cccc(Cl)c1 (stereo partly drawn),Potency,[3],3.16 µM (active)
C=C1C(=O)C=C2CN(C(=O)c3ccccc3)[C@@](Cc3ccc(F)cc3)(C(=O)OC)[C@@H]12,Potency,[2],3.98 µM (active)
CCC/C=C(\CCC)C(NC(=O)c1ccc(C(F)(F)F)cc1)c1ccccc1 (stereo not drawn),Potency,[1],inactive
same,Potency,[3],7.94 µM (active)
CCCC[C@@H]1C[C@H]1C(NC(=O)c1ccco1)c1ccc(Cl)cc1 (stereo partly drawn),Potency,[2],3.98 µM (active)
CCCC/C=C/C(NC(=O)C(C)(C)C)c1ccccc1 (stereo not drawn),Potency,[1],inactive
CCC/C=C(\CCC)C(NC(=O)OCC(C)C)c1ccc(C(=O)OC)cc1 (stereo not drawn),Potency,[1],inactive
same,Potency,[2],3.98 µM (active)
CCC/C=C(\CCC)C(NS(=O)(=O)c1ccc(Cl)cc1)c1ccccc1 (stereo not drawn),Potency,[2],2.51 µM (active)
CCC/C=C(\CCC)C(NS(=O)(=O)c1cccs1)c1ccc(C(=O)OC)cc1 (stereo not drawn),Potency,[1],inactive
same,Potency,[2],2 µM (active)
same,Potency,[3],6.31 µM (active)
CCC/C=C(\CCC)C(NS(=O)(=O)c1ccc(Cl)cc1)c1ccc(C(=O)OC)cc1 (stereo not drawn),Potency,[2],3.16 µM (active)
CCc1c2c(nc3cccc(C(C)C)c13)-c1cccc(=O)n1C2,Potency,[1],inactive
O=C(/C=C/c1ccc(O)c(O)c1)OC1C[C@](O)(C(=O)O)C[C@@H](O)[C@H]1O (stereo partly drawn),activation,[4],6.81% (inactive) and -6.91% (inactive)
same,outcome,[5],inactive
same,max response,[6],6.31% and 0.0385%
same,max response,[7],-7.31% and 4.34%
same,max response,[8],-11.4% (inactive) and -2.14% (inactive)
same,activity change % (negative = inhibition),[9],-9.6% (inactive) and 0.221% (inactive)
same,activation,[10],-1.07% (inactive) and -1.86% (inactive)
same,outcome,[11],inactive
Oc1ccc2cc(SSc3ccc4cc(O)ccc4c3)ccc2c1,Potency,[12],13.3 µM (active)
same,activation,[13],0.682% (inactive)
same,outcome,[14],inactive
CNc1ccc(O)cc1,outcome,[15],inactive
same,Potency,[12],13.3 µM (active)
same,activation,[10],-13.4% (inactive)
same,activation,[13],-0.994% (inactive)
same,outcome,[11],inactive
C=CC(=O)OCC(CO)(COC(=O)C=C)COC(=O)C=C,activation,[4],-3.48% (inactive) and -11.6% (inactive)
same,outcome,[14],inactive
Cc1cc(O)c(C(C)(C)C)cc1Sc1cc(C(C)(C)C)c(O)cc1C,Potency,[16],12.6 µM [inconclusive] (active)
same,outcome,[17],inactive
same,Potency,[18],22.4 µM (active)
same,activation,[4],26% (inactive)
same,outcome,[15],inactive
same,outcome,[14],inactive
Cc1ccc(S(=O)(=O)Oc2ccc(N=Nc3ccc(-c4ccc(N=Nc5c(O)ccc6cc(S(=O)(=O)O)cc(S(=O)(=O)O)c56)c(C)c4)cc3C)cc2)cc1,Potency,[18],inactive
same,Potency,[19],inactive
same,Potency,[20],inactive
same,outcome,[15],inactive
same,max response,[6],-16.1%
same,max response,[7],-21.4%
same,max response,[8],14.7% (inactive)
same,activity change % (negative = inhibition),[9],6.13% (inactive)
same,activation,[10],1.02% (inactive)
same,activation,[13],-0.0057% (inactive)
same,outcome,[11],inactive
C=C(C)c1ccccc1,Potency,[18],inactive
same,Potency,[20],inactive
same,outcome,[15],inactive
same,max response,[6],-11%
same,max response,[7],-0.247%
same,max response,[8],-3.16% (inactive)
same,activity change % (negative = inhibition),[9],2.47% (inactive)
same,activation,[10],-1.34% (inactive)
same,activation,[13],1.11% (inactive)
same,outcome,[14],inactive
same,outcome,[11],inactive
O=C=Nc1ccc(Cc2ccc(N=C=O)cc2)cc1,Potency,[18],inactive
same,activation,[4],5.29% (inactive) and -5.07% (inactive)
same,Potency,[19],inactive
same,outcome,[5],inactive
same,Potency,[20],inactive
same,outcome,[15],inactive
same,max response,[6],-1.3% and -4.07%
same,max response,[7],-3.54% and -5.83%
same,max response,[8],9.21% (inactive) and 0.991% (inactive)
same,activity change % (negative = inhibition),[9],-3.37% (inactive) and 10% (inactive)
same,Potency,[12],inactive
same,activation,[10],6.25% (inactive) and 1.32% (inactive)
same,activation,[13],0.0924% (inactive)
same,outcome,[14],inactive
same,outcome,[11],inactive
C=CC(=O)OCCOCCOC(=O)C=C,Potency,[16],35.5 µM [inconclusive] (active)
same,Potency,[19],44.7 µM (active)
same,Potency,[12],47.3 µM (active)
same,activation,[10],2.89% (inactive)
same,outcome,[14],inactive
same,outcome,[11],inactive
CO[C@H]1/C=C/O[C@@]2(C)Oc3c(C)c(O)c4c(O)c(c5c(c4c3C2=O)NC2(CCN(CC(C)C)CC2)N=5)=NC(=O)/C(C)=C\C=C\[C@H](C)[C@H](O)[C@@H](C)[C@@H](O)[C@@H](C)[C@H](OC(C)=O)[C@@H]1C,Potency,[16],inactive
same,outcome,[17],inactive
same,Potency,[18],inactive
same,activation,[4],-2.4% (inactive)
same,Potency,[19],inactive
same,Potency,[20],inactive
same,outcome,[15],inactive
same,activity change % (negative = inhibition),[9],5.09% (inactive)
same,activation,[10],-4.17% (inactive)
